From PubChem
Only some compounds are listed: those with a hit (about 8.3% of all), similar ones and a draw of the others.
MCF10A rereplic = A quantitative high throughput screen for small molecules that induce DNA re-replication in MCF 10a normal breast cells | MCF 10A DNA re-replication, Hoechst nuclear intensity, 48 h | 350,000 compounds, 2.9% hits | Potency, µM (titrated, usually from 46.1 µM), inactives show at the highest dose activity, positive = re-replication, most hits filed as activators; note: potency is the fitted concentration of half-maximal effect; % of control where 0% means no effect; nearly all actives have a fitted effect of over 50% in size
SW480 rereplic = A quantitative high throughput screen for small molecules that induce DNA re-replication in SW480 colon adenocarcinoma cells. Potency, µM (series often up to 46.1 µM), without a hit: at the top dose re-replication activation, usual class: activators. SW480 DNA re-replication, Hoechst DNA content imaging, 48 h. 340,000 compounds, 1.8% hits. AID 624297, 2012; note: potency is the fitted concentration of half-maximal effect; % of control where 0% means no effect; nearly all actives have a fitted effect of over 55% in size
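250 cells/well; 23 nL cpd via pin tool; 48 hr, 37 C, 5% CO2; Hoechst 40 min; imager read of total nuclear intensity, ex 405/em 500-530 nm.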
RORg inh = qHTS for inhibitors of ROR gamma transcriptional activity | AID 2551, 2010 | Potency, µM (doses to about 53.6 µM), without a hit: at the top dose activity change, negative = inhibition, usual class: inhibitors | Drosophila S2 Gal4-RORgamma UAS-luciferase reporter, 20 h | 310,000 compounds, 5.4% hits; note: potency is the fitted concentration of half-maximal effect; % is set by controls: 0 for no effect and ±100 for the full control effect; nearly all actives have a fitted effect of over 60% in size
Target sequence (P51450 whole entry, looked up, the tested form may be a part): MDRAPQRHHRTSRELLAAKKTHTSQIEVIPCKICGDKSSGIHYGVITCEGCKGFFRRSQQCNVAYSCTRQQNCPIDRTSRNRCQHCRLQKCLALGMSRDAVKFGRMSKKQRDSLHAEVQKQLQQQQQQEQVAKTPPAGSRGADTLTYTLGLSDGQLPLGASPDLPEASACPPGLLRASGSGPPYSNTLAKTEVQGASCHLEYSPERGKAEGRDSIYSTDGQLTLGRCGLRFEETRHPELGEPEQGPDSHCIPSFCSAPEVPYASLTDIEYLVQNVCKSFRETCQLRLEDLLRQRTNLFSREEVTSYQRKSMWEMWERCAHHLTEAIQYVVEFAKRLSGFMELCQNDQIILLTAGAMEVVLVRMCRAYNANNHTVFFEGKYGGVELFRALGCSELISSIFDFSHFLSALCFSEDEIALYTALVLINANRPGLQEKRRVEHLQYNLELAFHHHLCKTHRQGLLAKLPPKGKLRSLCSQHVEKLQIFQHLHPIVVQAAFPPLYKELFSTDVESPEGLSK
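In this cell-based reporter format, copper sulfate (700 uM final) drives Gal4–ROR gamma fusion expression from a metallothionein promoter in Drosophila Schneider cells; compounds preincubated 1 hr, reporter read after 20 hr at ambient temperature.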
Giardia killer = Small Molecules that selectively kill Giardia lamblia: qHTS | activity change, % at 7.66 µM, hits read low | 340,000 compounds, 0.15% hits | Giardia lamblia trophozoite viability | AID 540267, 2011; in the data active = activity change below about -80%; inconclusive = between about -30% and that limit;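 note: parasites exposed to compound for two days anaerobically before the ATP read; % is set by controls: 0 for no effect and ±100 for the full control effect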
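Trophozoite viability was measured as ATP-dependent luminescence, read 15-30 min after reagent addition. Before that, parasites at 100 cells/well were exposed to compounds for 48 h, anaerobically, at 37 deg C.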
Gal4-VP16 FLuc = VP16 counterscreen qHTS for inhibitors of ROR gamma transcriptional activity; Drosophila S2 Gal4-VP16 UAS-luciferase, luminescence, 20 h; Potency, µM (titrated, usually from 53.6 µM), for the others: top-dose activity, negative = inhibition, hits mostly inhibitors; 310,000 compounds, 3.5% hits; AID 2546, 2010;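 note: Gal4-VP16 expression switched on by copper sulfate through the metallothionein promoter; potency is the fitted concentration of half-maximal effect; % is set by controls: 0 for no effect and ±100 for the full control effect; nearly all actives have a fitted effect of over 50% in size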
Chronic BCR inh = qHTS Assay to Find Inhibitors of Chronic Active B-Cell Receptor Signaling; ABC-DLBCL IkBa-CBG/CBR reporter, luminescence ratio, 4 h; Potency, µM (doses to about 46.1 µM), for inactives: at the highest dose activity change, negative = inhibition, usual class: inhibitors; 340,000 compounds, 0.05% hits; AID 493014, 2011; active = well fitted inhibition curve with a large enough effect in the signal ratio, with a control signal flat, not every such curve was filed as active; inconclusive = small, poorly fitted or top-dose-only effect, or effect the other way, or a change in a side signal; the % refers to the signal ratio;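 note: potency is the fitted concentration of half-maximal effect; plate controls were basal doxycycline-induced cells for no effect and cells given 10 µM MG132 for full effect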
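Doxycycline induced both beetle luciferases in TMD8 lymphoma cells; IKK-driven degradation limits the IkappaBalpha-fused green signal, while red luminescence normalises for cell number and nonspecific effects. Compounds tested up to 46 uM, 4 hrs.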
An asterisk follows results filed as active; ? = inconclusive; . = no result shown; [ ] = dose if it differs, or a comment. Unless noted, calls come from the whole dose curve; as a rule, active = well fitted curve in the direction sought with a large enough effect; inconclusive = small, poorly fitted or top-dose-only effect, or another doubt; inactive = no such curve, though single readings can be large; an effect the other way counts as inactive or inconclusive.

SMILES | MCF10A rereplic | SW480 rereplic | RORg inh | Giardia killer | Gal4-VP16 FLuc | Chronic BCR inh
CCOC(=O)COc1cc(N)c(Cl)cc1Cl | 6.5µM* | -2% | -7% | -1 | -8% | -2%
O=C(OC1CCN(c2ncc(C(F)(F)F)cc2Cl)CC1)c1ccc(Cl)cc1 | 0% | -1% | -5% | -3 | -1% | 1%
CCC(=O)NC(c1ccc(C)cc1)c1cc([N+](=O)[O-])c2cccnc2c1O (stereo not drawn) | ? | ? | 2.5µM* | -9 | 2.8µM* | 8%
CCOc1ccc(C(=O)O/N=C(\N)c2ccccn2)cc1OCC | -40% | -2% | -42% | -3 | -6% | ?
Cc1nn(-c2ccccc2)c(C)c1/C=N/NC(=O)c1cc(C23CC4CC(CC(C4)C2)C3)[nH]n1 | 2.6µM* | 20% | 13% | 24 | -20% | 7%
COc1ccc(NC(=O)CN2C(=O)NC3(CCCC3)C2=O)c(OC)c1 | 0% | -1% | -11% | -15 | -4% | -2%
CCCCOc1ccc(-c2cc(C(F)(F)F)c(C#N)c(SCC(=O)O)n2)cc1 | 2% | -59% | 14% | -2 | -4% | 0%
O=C(Nc1cc(Cl)ccc1Cl)c1ccc2c(c1)N(Cc1cccc(Cl)c1)C(=O)c1ccccc1S2=O (stereo not drawn) | . | . | . | . | . | -1%
O=c1cc(O)c(-c2ccc(Cl)cc2)c(Cl)[nH]1 | -10% | -9% | 3% | -19 | -21% | ?
Cc1ccc(F)c([C@H]2[C@@H]3C=CCC[C@@]3(C)C(=O)N2Cc2ccccc2)c1 | 23µM* | -4% | 20% | 7 | 0% | ?
CCN(CC)S(=O)(=O)c1cccc(NC(=O)COC(=O)/C=C/c2cccs2)c1 | -10% | ? | ? | 4 | -40% | -8%
Cc1ccc(/C=N/NC(=O)c2cccc(S(=O)(=O)Nc3cccc(Cl)c3)c2)o1 | -6% | -1% | 13µM* | -12 | ? | 1%
Cc1cccn2c(=O)c3cc(C(=O)O)n(C)c3nc12 | 11% | 18% | -20% | 0 | 4% | 2%
O=C1NCCn2ccc(=O)cc21 | 1% | 1% | -2% | 0 | -4% | 7%
CNC(=S)Nc1ccc2nc(C)c(C)nc2c1 | 201%[0.0737 µM] | -27% | 24% | 3 | -6% | -12%
Cc1ccc(Cn2c(C(C)Nc3nc(-c4ccc(Cl)c([N+](=O)[O-])c4)cs3)nc3cc(C(F)(F)F)ccc32)cc1 (stereo not drawn) | -31% | 0.92µM* | . | 29 | . | .
Cc1cc(C)c2cccc(NC(=S)NC(=O)c3ccccc3)c2n1 | 19% | 4.1µM* | ? | -3 | 3.2µM* | ?
Cc1ccc(NS(=O)(=O)c2cccc(C(=O)NCCc3c[nH]c4ccccc34)c2)c(C)c1 | ? | ? | ? | 15 | 22µM* | ?
COC(=O)c1c(NC(=O)CC2SC(N)=NC2=O)sc2c1CCC(C(C)(C)C)C2 (stereo not drawn) | 23µM* | 24% | ? | 6 | -26% | 1%
CCNC(=S)NNc1nc(N2CCCCC2)nc(N2CCOCC2)n1 | 2% | 1% | 14µM* | -9 | ? | -27%
CCc1nc(Oc2cccc(F)c2)c2oc3ccccc3c2n1 | . | . | . | . | . | 13%
Cc1cc(-c2n[nH]c(=S)n2/N=C/c2cccs2)n[nH]1 | -8% | -11% | -10% | 7 | ? | 7%
CCN(CC)CCn1c(=S)[nH]c2cc(Cl)ccc2c1=O | ? | 16% | 13µM* | -2 | ? | 1%
Cc1ccc(N(CC(=O)NC(C)(C)C)C(=O)CS(=O)CC(=O)Nc2ccc3c(c2)OCO3)cc1 (stereo not drawn) | 4% | -3% | -3% | -7 | 1% | 3%
Cc1cc(=O)n2cccc(O)c2n1 | 5% | ? | 0.89µM* | -5 | 1.8µM* | ?
SMILES | MCF10A rereplic | SW480 rereplic | RORg inh | Giardia killer | Gal4-VP16 FLuc | Chronic BCR inh
COc1ccc(NC(=S)NCc2ccccc2)c(OC)c1 | 1% | 3% | 16µM* | -2 | ? | -2%
CN(C)c1nc(SCc2ccccc2Cl)nc2c1CCCC2 | ? | 2% | 7.9µM* | 23 | 7%[0.365 µM] | 0%
O=C(COC(=O)CNC(=O)c1ccc(Cl)c([N+](=O)[O-])c1)NNC(=O)c1ccccc1F | -2% | -9% | . | -16 | . | 0%
N#Cc1c(Cl)cccc1N1CCC(C(N)=O)CC1 | 2% | -10% | -2% | 5 | -26% | -30%
COc1ccccc1-c1nc2cc3ccccc3cc2nc1-c1ccccc1OC | ? | 9.2µM* | -2% | -4 | -8% | -5%
Cc1nn2c(Nc3ccccc3)c3c(nc2c1-c1ccccc1)CCC3 | ? | -1% | 2.8µM* | -2 | 5µM* | 4%
COc1ccccc1-n1cc(-c2ccc(Cl)cc2)[nH]c1=O | 0% | 8% | -10% | 24 | 8% | -19%
O=C(NNC(=S)NC1CCCCC1)c1ccccc1Br | 0% | 0% | 1.1µM* | 9 | ? | ?
Cc1ccccc1OCC(=O)NNC(=S)NC(=O)c1ccccc1[N+](=O)[O-] | -6% | 2% | -8%[10 µM] | 9 | -24% | ?
COc1ccc(C(=O)O)cc1NCc1cccnc1 | -2% | 0% | . | 3 | . | 7%
Cc1cc(OCCOc2cccc3cccnc23)cc(C)c1Cl | 23µM* | 11% | 20µM* | 10 | -29% | ?
Cc1sc(N/N=C/c2cc([N+](=O)[O-])ccc2O)nc1-c1ccccc1 | ? | 14% | 0.28µM* | 19 | 0.71µM* | 3%
CC(C)Nc1nnc(SC(C)C(=O)NCc2ccc3c(c2)OCO3)s1 (stereo not drawn) | -6% | -11% | 5% | 2 | -5% | 3%
CCOc1ccccc1N=Nc1c(C)[nH]n(C(N)=S)c1=O | 1% | -6% | 0.45µM* | 2 | 1.3µM* | ?
Cc1sc2ncnc(N3CCN(c4ncccn4)CC3)c2c1C | ? | 0% | -23% | -12 | -2% | 5%
Nc1nonc1-n1nnc(C(=O)N/N=C/c2ccc(Cl)cc2Cl)c1CN1CCOCC1 | 0% | -20% | -9% | -1 | 5% | 4%
Cn1c(=O)c2nc(-c3ccccc3)c(-c3ccccc3)nc2n(C)c1=O | 13% | -13% | . | -6 | . | .
O=C(CCc1ccccc1)NC1CC(=O)N(c2cccc(F)c2)C1 (stereo not drawn) | . | . | . | . | . | 15%
O=C(c1cncc(Br)c1)N1CCc2ccccc2C1 | 0% | -1% | -2% | 5 | 2% | 8%
